As a reminder, the inhibition is the drop in the measured response relative to a control, in per cent.

Consider 72 molecules from PubChem BioAssay AID686996 (Broad Institute, 2013).

Out of some 350,000 compounds screened, about 1,900 (0.54%) were called active. The entries come from a sample that favours actives as a whole. A number with no mark means an inactive call.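 The calls were made as follows: active = mean inhibition across replicates at least about 35%, with every replicate also reaching that limit (limit read from the data); inconclusive = only one of the two criteria met; inactive = neither criterion met.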

The target of the experiment is Caspase-6 (Homo sapiens) (UniProt P55212). Briefly: inhibition of CASP6 peptide cleavage – biochemical, VEID-R110 fluorescence, single point, set 2, primary screen (AID 686996).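 Also: 0% = median of neutral control wells and 100% = no fluorescence left.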 Particulars: purified caspase-6, Z-VEID-R110 cleavage fluorescence; at 12.5 µM; stronger effect = higher value.
Sequence of Caspase-6 (Homo sapiens) (P55212 24-179 limits assumed): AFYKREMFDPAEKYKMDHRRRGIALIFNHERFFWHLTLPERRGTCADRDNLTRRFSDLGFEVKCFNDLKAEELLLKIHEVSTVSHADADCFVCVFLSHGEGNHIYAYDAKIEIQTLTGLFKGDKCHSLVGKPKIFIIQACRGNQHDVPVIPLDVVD
Sequence of Caspase-6 (Homo sapiens) (P55212 194-293 limits assumed): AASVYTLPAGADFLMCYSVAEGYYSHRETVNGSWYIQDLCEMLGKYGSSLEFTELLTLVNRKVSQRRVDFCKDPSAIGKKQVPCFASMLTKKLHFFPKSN
Take `COc1ccccc1CNc1nc(Nc2ccccc2Cl)c2sccc2n1`: the inhibition was -1.14%. On to `Cc1noc(C)c1S(=O)(=O)N(C)C[C@H]1OCCCC[C@@H](C)Oc2ccc(NC(=O)C3CCCCC3)cc2C(=O)N([C@H](C)CO)C[C@@H]1C`, for which the inhibition was -3.38%. As to `O=c1ccc2c(-c3ccccc3S(=O)(=O)O)c3ccc(O)c(O)c3oc-2c1O`, the inhibition was 87.7% (active). With `C[C@H](CO)N1C[C@H](C)[C@@H](CN(C)C(=O)Nc2ccc3c(c2)OCO3)OCCCC[C@H](C)Oc2ccc(NS(=O)(=O)c3cn(C)cn3)cc2C1=O`, the inhibition was -1.24%. As to `COc1ccc(S(=O)(=O)N(CC(=O)N/N=C/c2ccc(C(=O)O)cc2)Cc2ccccc2)cc1OC`, the inhibition is 3.65%. As for `COc1ccc(S(=O)(=O)Nc2ccc3c(c2)CC(=O)N([C@@H](C)CO)C[C@@H](C)[C@@H](CN(C)C(=O)Nc2c(C)noc2C)O3)cc1`, the inhibition was 1.08%. `Oc1c(Cl)cc(Cl)c(Cl)c1Cc1c(O)c(Cl)cc(Cl)c1Cl`: the inhibition was 45.1% (active). For the molecule `CCC(=O)N(C)C[C@@H]1Oc2cc(C#CCN(C)C)ccc2S(=O)(=O)N([C@H](C)CO)C[C@H]1C`, the inhibition is -0.78%. For `C[C@@H]1CN([C@@H](C)CO)C(=O)c2cc(C#CC3CC3)cnc2O[C@@H]1CN(C)C(=O)Cc1ccccn1`, the inhibition is 0.481%. On to `C[C@@H]1CN([C@@H](C)CO)S(=O)(=O)c2ccc(C3=CCCCC3)cc2O[C@@H]1CN(C)C(=O)CN(C)C`, for which the inhibition was 0.621%. Under `CC1CCCN(C(=O)c2cc(-c3ccco3)nc3ccccc23)C1` (configuration not stated) stands 2.88%; under `CCC(=O)N1CCCCN2[C@H](C1)[C@@H](c1ccc(C#CCOC)cc1)[C@@H]2CO`, -1.73%; under `C[C@@H]1C[C@@H]2O[C@H]2/C=C\C=C\C(=O)Cc2c(Cl)c(O)cc(O)c2C(=O)O1`, 37.4% (active). With `N#CC1=C(N)Oc2[nH]c(=S)[nH]c(=O)c2C12C(=O)Nc1ccccc12` (configuration not stated), the inhibition is 45.4% (active). For the molecule `Cc1ccc(S(=O)(=O)N(C)C[C@H]2Oc3ccc(NC(=O)Nc4cccc5ccccc45)cc3CC(=O)N([C@H](C)CO)C[C@H]2C)cc1`, the inhibition is -0.526%. Under `C[C@@H]1CN([C@@H](C)CO)C(=O)c2cc(NC(=O)Nc3cccc4ccccc34)ccc2O[C@@H]1CN(C)C(=O)NC1CCCCC1` stands 0.662%; under `Cc1cc2nc3c(=O)[nH]c(=O)nc-3n(C[C@H](O)[C@H](O)[C@H](O)CO)c2cc1C`, -54.4%. As for `Cc1oc2c(c1C(=O)N1CCOCC1)C(=O)c1ccccc1C2=O`, the inhibition is 62.8% (active). Regarding `COc1ccc(Cl)cc1N(CC(=O)N1CCCCC1)S(C)(=O)=O`, the inhibition is 5.56%.

For the molecule `COc1ccc(S(=O)(=O)/N=C2\C=C(NS(=O)(=O)c3ccccc3)C(=O)c3ccccc32)cc1`, the inhibition is 55.8% (active). Regarding `Cc1cccc(S(=O)(=O)N2CC[C@@H]3[C@H]2c2cc(C#Cc4ccccc4F)ccc2N[C@@H]3CO)c1`, the inhibition was 4.39%. For `C[C@@H]1CCCCO[C@H](CN(C)S(=O)(=O)c2ccc(Cl)cc2)[C@H](C)CN([C@H](C)CO)C(=O)c2cc(NC(=O)NC3CCCCC3)ccc2O1`, the inhibition is -2.73%. Turning to `CC(C)NC(=O)N(C)C[C@H]1Oc2ncc(C#CC3CC3)cc2C(=O)N([C@H](C)CO)C[C@@H]1C`, the inhibition was -0.116%. In the case of `CCC(=O)N(C)C[C@H]1Oc2ncc(C#Cc3cccnc3)cc2C(=O)N([C@H](C)CO)C[C@H]1C`, the inhibition was 2.38%. As for `C[C@H](CO)N1C[C@H](C)[C@H](CN(C)Cc2ccc(C(F)(F)F)cc2)Oc2ccc(NC(=O)CCCCCC(=O)Nc3ccccc3N)cc2CC1=O`, the inhibition is 1.34%. In the case of `O=C(C[C@H]1CC[C@H]2NC[C@@H](O)COC[C@@H]2O1)NCCN1CCCC1`, the inhibition is -1.22%. The result for `COc1ccc(S(=O)(=O)N2CCC(C(=O)OCC(=O)c3ccccc3)CC2)cc1[N+](=O)[O-]` reads -8.89%; that for `Cc1ccc(S(=O)(=O)N[C@@H]2CC[C@H](CCn3cc(C4(O)CCCC4)nn3)O[C@H]2CO)cc1`, -2.61%.

As to `O=C(C[C@@H]1CC[C@@H](NS(=O)(=O)c2ccc(F)cc2)[C@@H](CO)O1)NCCc1ccncc1`, the inhibition was 3.03%. The result for `COc1ccccc1CN1CC[C@@H]2[C@@H](CO)Nc3ccc(C#Cc4ccccc4)cc3[C@@H]21` reads 0.663%; that for `COC(=O)c1cn(C(=O)c2ccc(Cl)cc2)c2ccccc12`, 0.734%. Consider `O=C(CCCN1C(=O)/C(=C/c2cccs2)SC1=S)Nc1ccc(O)cc1`, for which the inhibition was 0.413%.

Consider `O=C(COC(=O)Cc1ccc(Cl)cc1Cl)NCc1ccco1`, for which the inhibition was 3.33%. Consider `O=C(Cc1ccccc1)N[C@H]1C=C[C@H](CC(=O)N2CCCCC2)O[C@@H]1CO`, for which the inhibition is -1.28%. Under `O=C(c1cccc(F)c1)N1CC(=O)N2[C@H](C1)[C@@H](c1ccc(C#Cc3ccc(F)cc3)cc1)[C@@H]2CO` stands 1.71%. For the molecule `CC(C)NC(=O)Nc1ccc2c(c1)C(=O)N([C@@H](C)CO)C[C@H](C)[C@H](CN(C)C(=O)NC1CCCCC1)OCCCC[C@@H](C)O2`, the inhibition was 1.72%. As to `CCCN1C[C@@H](C)[C@@H](OC)CN(C)C(=O)c2cc(NC(=O)NC3CCCCC3)ccc2OC[C@H]1C`, the inhibition is 0.443%. With `C[C@@H]1CN([C@H](C)CO)C(=O)Cc2cc(NC(=O)Cc3ccccc3)ccc2O[C@H]1CN(C)S(=O)(=O)c1cccs1`, the inhibition was -1.84%. With `C/C=C/c1ccccc1[C@@H]1[C@@H](CO)N(C(=O)CN2CCOCC2)[C@H]1C#N`, the inhibition is -0.139%.

As for `Cc1ccc(S(=O)(=O)Nc2ccc3c(c2)C(=O)N([C@@H](C)CO)C[C@@H](C)[C@H](CN(C)Cc2ccc(Cl)c(Cl)c2)OCCCC[C@@H](C)O3)cc1`, the inhibition was -0.785%. The result for `C[C@@H]1CCCCO[C@H](CN(C)C)[C@H](C)CN([C@@H](C)CO)C(=O)c2cc(NC(=O)Cc3ccccc3)ccc2O1` reads -0.443%; that for `NC1=CC(=O)C(=O)c2cccnc21`, 93.8% (active). The result for `C[C@@H]1CN([C@@H](C)CO)C(=O)Cc2cc(NS(C)(=O)=O)ccc2O[C@H]1CN(C)C(=O)Nc1ccccc1` reads 2.54%; that for `COc1ccc(CN(C)C[C@@H]2Oc3ccc(NC(=O)Nc4ccc(F)cc4)cc3CC(=O)N([C@@H](C)CO)C[C@H]2C)cc1`, 3.48%.

With `COc1cc(/C=C/C(=O)OCC(=O)NC(=O)NCc2ccccc2)ccc1OCC#N`, the inhibition was 0.201%. As to `O=C1OC(/C=C/c2ccccc2)=NC/1=C/c1ccco1`, the inhibition was 38.7% (active).

On to `O=C(NCC[C@H]1CC[C@H](NS(=O)(=O)c2cccc(F)c2)[C@H](CO)O1)C1CCCCC1`, for which the inhibition is -1.12%. On to `O=C(Nc1ccccc1C(=O)Nc1ccncc1)c1ccc([N+](=O)[O-])cc1`, for which the inhibition was -0.84%. With `Cc1ccccc1NC(=O)Cn1c(=O)n(CC2CCCO2)c(=O)c2ccccc21` (configuration not stated), the inhibition was 6.2%.

As for `COCCNc1nc(Nc2ccccc2Cl)c2sc(-c3ccccc3)cc2n1`, the inhibition was 35.1% (active). With `Cc1ccc(S(=O)(=O)CCC(=O)OCC(=O)NCCc2ccc(S(N)(=O)=O)cc2)cc1`, the inhibition was 1.6%.

In the case of `O=C(C1CCC1)N1CC[C@@H]2[C@H]1c1cc(C#Cc3ccc(F)cc3)ccc1N[C@@H]2CO`, the inhibition is 1.04%. In the case of `COc1ccccc1CCNC(=O)C1CCN(C(=O)/C=C/c2ccccc2)CC1`, the inhibition was -1.88%. With `COc1ccc(S(=O)(=O)Nc2ccc3c(c2)CC(=O)N([C@@H](C)CO)C[C@@H](C)[C@@H](CN(C)Cc2ccc(C(=O)Nc4ccccc4N)cc2)O3)cc1`, the inhibition was -1.35%.

On to `CC=Cc1ccc2n(c1=O)C[C@@H]1[C@@H](CO)[C@H](C(=O)N[C@H](C)c3ccccc3)N(C(=O)c3cnccn3)[C@H]21` (mixture of isomers), for which the inhibition is -3.98%. For the molecule `Cc1noc(C)c1NC(=O)N(C)C[C@H]1Oc2ccc(N(C)C)cc2CC(=O)N([C@H](C)CO)C[C@H]1C`, the inhibition is -3.82%.

Consider `CNC(=O)c1ccc(CN(C)C(=O)c2cc(C3CC3)nc3c2cnn3C(C)C)cc1`, for which the inhibition was 50.4% (active).

For the molecule `C[C@@H]1CN([C@@H](C)CO)C(=O)c2cccc(NC(=O)Nc3ccc4c(c3)OCO4)c2O[C@H]1CN(C)C(=O)Nc1cccc2ccccc12`, the inhibition is -2.55%. Turning to `C[C@H](CO)N1C[C@H](C)[C@H](CN(C)Cc2ccc(C(=O)O)cc2)Oc2ncc(-c3ccccc3)cc2C1=O`, the inhibition is -1.47%. Under `COc1ccc(C(=O)/C=C/c2ccc(-c3ccccc3)cc2)cc1CSCC(=O)O` stands 63.7% (active).

Regarding `CC(C)n1ncc2c(C(=O)Nc3ccc(CC#N)cc3)cc(C3CC3)nc21`, the inhibition is -2.38%. As for `C[C@@H]1CN([C@H](C)CO)C(=O)c2cc(-c3cccc(C#N)c3)cnc2O[C@H]1CN(C)C(=O)C1CCC1`, the inhibition is -1.37%. On to `C[C@@H]1CN([C@H](C)CO)C(=O)c2cc(-c3cccc(C(=O)N(C)C)c3)cnc2O[C@H]1CN(C)S(=O)(=O)c1ccc(F)cc1`, for which the inhibition was 1.95%. As to `CO[C@H]1CN(C)C(=O)c2cc(NC(=O)Nc3c(C)noc3C)ccc2OC[C@@H](C)N(CCC(F)(F)F)C[C@H]1C`, the inhibition was -1.87%.

Regarding `N#C[C@H]1[C@@H](c2ccccc2C2=CCCC2)[C@H](CO)N1C(=O)c1cccc(F)c1`, the inhibition was 0.224%. The result for `O=C(C[C@H]1CC[C@H]2[C@@H](COC[C@H](O)CN2S(=O)(=O)c2cccc(F)c2)O1)NC1CCC1` reads 0.605%. On to `O=C(CSc1nc(O)c(Cc2ccccc2)c(=O)[nH]1)Nc1nc2c(s1)CCCC2`, for which the inhibition was 9.11%. In the case of `C[C@@H]1CCCCO[C@@H](CN(C)Cc2ccccc2)[C@H](C)CN([C@H](C)CO)C(=O)c2cc(NS(=O)(=O)c3cccs3)ccc2O1`, the inhibition is -0.17%. The result for `C/C=C/c1ccc([C@H]2[C@@H](CO)N(C(C)=O)[C@H]2CNC(=O)c2ccncc2)cc1` reads -0.501%. Under `CNC[C@@H]1OCCCC[C@@H](C)Oc2ccc(NS(C)(=O)=O)cc2C(=O)N([C@H](C)CO)C[C@@H]1C` stands -3.75%; under `Cc1ccccc1NC(=O)CN1C(=O)N/C(=C\c2cccn2-c2cccc(C(=O)O)c2)C1=O`, 63.2% (active).

Take `CC(C)CN1C(=O)CN(S(C)(=O)=O)CC1(C)C(=O)NCc1ccccc1` (configuration not stated): the inhibition is -0.689%.
